According to PubChem BioAssay (EPA / NIEHS):
Records with an inconclusive call do not appear. Activity calls are given as the source filed them. How the source made its calls: active means hit-call score of the fitted dose curve at least 0.9, where 1 is the maximum; inconclusive means response in the unintended direction; inactive means score below 0.9.

Columns and labels:
[1] = TOX21_p53_BLA_p2_viability: Viability Assessment in the Tox21 HCT-116 p53 Agonism Beta-lactamase Assay, Phase 2 (AID 2283591);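 further: actives lower the ATP signal meaning cytotoxicity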
Method in brief: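 HCT116 p53-bla cells, 4000/well, dosed after 5 h plating (217-fold dilution of DMSO stocks) and incubated 16 h at 37C. Viability taken as cellular ATP by CellTiter-Glo luminescence after 30 min RT; signal loss marks cytotoxicity.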

[2] = target: Cellular tumor antigen p53 (Homo sapiens) (UniProt P04637); test: TOX21_p53_BLA_p2_ratio: Tox21 HCT-116 p53 Agonism Beta-lactamase Assay, Ratio, Phase 2 (AID 2283592)
Method in brief: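 Readout: blue/green (460/530 nm) FRET emission ratio after 2 h CCF4-AM loading at room temperature, excitation 405 nm. HCT116 p53 bla cells, 16 h compound exposure at 37C, 5% CO2; agonist direction fitted against DMSO baseline.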

[3] = TOX21_p53_BLA_p3_viability: Viability Assessment in the Tox21 HCT-116 p53 Agonism Beta-lactamase Assay, Phase 3 (AID 2283593);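 further: cells exposed to compound for 16 h before reading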
Method in brief: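 HCT116 cells, 4000/well, dosed 5 h after plating by pin transfer (217-fold dilution from DMSO stock) and incubated 16 h at 37C, 5% CO2. Viability read as ATP luminescence with CellTiter-Glo after 30 min at room temperature.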

[4] = target: Cellular tumor antigen p53 (Homo sapiens) (UniProt P04637); test: TOX21_p53_BLA_p3_ratio: Tox21 HCT-116 p53 Agonism Beta-lactamase Assay, Ratio, Phase 3 (AID 2283596)
Method in brief: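 Cells were seeded at 4000/well, rested 5 h at 37C, then dosed with DMSO compound solutions (217-fold dilution) for 16 h. CCF4-AM substrate was loaded for 2 h at room temperature, and the 460/530 nm emission ratio was fitted for gain of signal versus DMSO.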

[5] = TOX21_p53_BLA_p4_viability: Viability Assessment in the Tox21 HCT-116 p53 Agonism Beta-lactamase Assay, Phase 4 (AID 2283597);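 further: hits lower the luminescence signal meaning cytotoxicity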
Method in brief: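 ATP content by CellTiter-Glo luminescence, 30 min RT, read after the beta-lactamase ratio step. Cells: HCT116, 4000/well, compound added after 5 h, exposure 16 h at 37C. Signal loss = reduced viability.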

[6] = target: Cellular tumor antigen p53 (Homo sapiens) (UniProt P04637); test: TOX21_p53_BLA_p5_ratio: Tox21 HCT-116 p53 Agonism Beta-lactamase Assay, Ratio, Phase 5 (AID 2283599)
Method in brief: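 HCT-116 p53-bla cells (4000/well) plated 5 h, dosed with compound (217-fold DMSO dilution) for 16 h at 37 C; CCF4-AM substrate 2 h at room temperature. Activity is the 460/530 nm emission ratio (405 nm excitation), fitted in gain-of-signal direction versus DMSO.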

[7] = TOX21_p53_BLA_p5_viability: Viability Assessment in the Tox21 HCT-116 p53 Agonism Beta-lactamase Assay, Phase 5 (AID 2283600)
Method in brief: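 ATP luminescence (CellTiter-Glo, 30 min, RT) served as the viability read-out, with loss of signal indicating cytotoxicity. Compounds in DMSO were pinned at a 217-fold dilution onto 4000 cells/well and incubated 16 h, 37C.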

[8] = target: Cellular tumor antigen p53 (Homo sapiens) (UniProt P04637); test: TOX21_p53_BLA_p4_ratio: Tox21 HCT-116 p53 Agonism Beta-lactamase Assay, Ratio, Phase 4 (AID 2283601)
Method in brief: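 HCT-116 p53 beta-lactamase reporter cells (4000/well) preincubated 5 h, then compound (217-fold dilution of DMSO stock) for 16 h at 37C. CCF4-AM substrate added 2 h at room temperature; 460/530 nm emission ratio fitted upward versus DMSO.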

[9] = target: Thyroid hormone receptor alpha (Rattus norvegicus) + Thyroid hormone receptor beta (Rattus norvegicus) (UniProt P18113+P63059); test: TOX21_TR_LUC_GH3_Antagonist_Followup: Tox21 GH3 Thyroid Hormone Receptor Antagonism Luciferase Follow-Up Assay (AID 2283942)
Method in brief: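 Luminescence read-out (ONE-Glo, 30 min at room temperature) in GH3 reporter cells challenged with 1.0 nM T3 final. Compounds ran at 92 uM to 5nM over 15 concentrations for 24 h; DMSO served as negative control and baseline.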

THRB (gene 7068) = THRB (gene 7068) (UniProt P10828); test: TOX21_TRB_BLA_Antagonist_Followup_ratio: Tox21 Thyroid Hormone Receptor beta Antagonism Beta-lactamase (BLA) Follow-Up Assay, Ratio (AID 2283958)
Method in brief: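 Read-out: blue/green (460:530 nm) ratio of cleaved to uncleaved CCF4-AM after 2 h at room temperature, fitted against DMSO baseline. HEK293T UAS-bla cells carrying GAL4-human TRβ LBD were exposed 18 h, 37C/5% CO2.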

[10] = TOX21_TRB_BLA_Antagonist_Followup_viability: Viability Assessment in the Tox21 Thyroid Hormone Receptor beta Antagonism Beta-lactamase (BLA) Follow-Up Assay (AID 2283961)
Method in brief: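 Viability read as CellTiter-Glo ATP luminescence (loss of signal = cytotoxicity) in the same plates as the TRβ-bla readout. TRβ-LBD/GAL4 UAS-bla HEK293T cells were exposed to compounds, 11 concentrations in triplicate, for 18 h at 37C/5% CO2.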

Measured: outcome

Sequence of Cellular tumor antigen p53 (Homo sapiens) (P04637 whole entry, looked up): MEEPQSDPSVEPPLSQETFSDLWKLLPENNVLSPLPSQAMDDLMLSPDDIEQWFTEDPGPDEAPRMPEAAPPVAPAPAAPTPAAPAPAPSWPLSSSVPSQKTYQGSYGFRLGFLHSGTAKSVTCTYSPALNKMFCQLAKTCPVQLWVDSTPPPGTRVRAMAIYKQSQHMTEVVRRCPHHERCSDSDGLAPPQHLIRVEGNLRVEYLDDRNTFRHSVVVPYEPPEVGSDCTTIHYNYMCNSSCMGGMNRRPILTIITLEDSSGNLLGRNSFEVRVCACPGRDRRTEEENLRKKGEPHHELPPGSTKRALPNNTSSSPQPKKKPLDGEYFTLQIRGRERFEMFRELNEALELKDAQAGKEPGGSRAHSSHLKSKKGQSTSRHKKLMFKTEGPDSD
Sequence of THRB (gene 7068) (P10828 whole entry, looked up, the tested form may be a part): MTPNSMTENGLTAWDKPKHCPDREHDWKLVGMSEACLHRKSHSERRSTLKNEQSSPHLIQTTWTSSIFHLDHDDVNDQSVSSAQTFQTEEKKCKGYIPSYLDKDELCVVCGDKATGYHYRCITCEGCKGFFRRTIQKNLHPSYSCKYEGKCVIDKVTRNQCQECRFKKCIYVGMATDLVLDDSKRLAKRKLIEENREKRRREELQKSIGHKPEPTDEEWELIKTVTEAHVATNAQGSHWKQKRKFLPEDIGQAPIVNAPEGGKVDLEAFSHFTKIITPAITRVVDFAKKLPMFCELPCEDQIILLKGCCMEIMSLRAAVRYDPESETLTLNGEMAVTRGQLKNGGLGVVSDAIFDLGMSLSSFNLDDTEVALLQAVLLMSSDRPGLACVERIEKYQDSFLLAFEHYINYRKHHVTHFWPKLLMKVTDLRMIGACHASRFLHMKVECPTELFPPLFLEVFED

COC1=CC(=O)O[C@@H](/C=C/c2ccc3c(c2)OCO3)C1
inactive: all assays above

N=C(N)[Se]
not listed: [9] | THRB (gene 7068) | [10]
inactive: all other assays above
